Bioassay records: PubChem, National Center for Advancing Translational Sciences (NCATS)
Compounds with a hit are over-represented: about 7.3% of the library has one in this group of screens.
FLuc modulator: inhibits or activates purified firefly luciferase, miR-21 counter-screen; purified FLuc, Km substrates, luminescence inhibition; Potency, µM (titrated, usually from 57.5 µM), without a hit: top-dose activity change, negative = inhibition, actives largely listed as inhibitors; P08659; 360,000 tested, 6.9% active;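 also: plate controls were vehicle for no effect and reference inhibitor for full effect; nearly all actives have a fitted effect of over 55% in size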
Target sequence (P08659 whole entry, looked up): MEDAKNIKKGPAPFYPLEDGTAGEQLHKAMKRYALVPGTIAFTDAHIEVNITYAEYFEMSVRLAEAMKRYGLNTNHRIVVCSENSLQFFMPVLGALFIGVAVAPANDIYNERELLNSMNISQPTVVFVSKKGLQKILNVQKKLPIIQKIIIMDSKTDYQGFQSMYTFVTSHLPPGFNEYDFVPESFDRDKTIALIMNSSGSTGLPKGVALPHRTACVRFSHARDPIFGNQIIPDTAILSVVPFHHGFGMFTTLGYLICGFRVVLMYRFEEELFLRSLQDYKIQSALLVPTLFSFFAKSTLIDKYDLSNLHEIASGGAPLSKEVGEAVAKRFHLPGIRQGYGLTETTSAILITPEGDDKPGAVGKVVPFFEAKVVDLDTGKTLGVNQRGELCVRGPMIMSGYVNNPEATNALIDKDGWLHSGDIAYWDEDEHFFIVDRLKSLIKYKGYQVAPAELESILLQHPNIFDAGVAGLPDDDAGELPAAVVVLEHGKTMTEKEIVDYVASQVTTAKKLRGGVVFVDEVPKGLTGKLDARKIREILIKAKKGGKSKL
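Purified P. pyralis luciferase (10nM final) with 10uM D-luciferin and 10uM ATP (Km levels) in 50mM Tris acetate pH 7.5, 10mM Mg acetate, 0.01% Tween-20, 0.05% BSA; qHTS 6-point titration, ~60 µM downward; luminescence read.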
NPC1 prom act: NPC1 promoter activation | Huh7 NPC1 promoter luciferase reporter, 24 h | Potency, µM (highest dose often 9.22 µM), inactives show at the top dose activation, usual class: activators | 320,000 tested, 2.4% active | AID 485313; also: % of control where 0% means no effect; nearly all actives have a fitted effect of over 60% in size
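Readout is luciferase luminescence, reflecting NPC1 promoter activation in stably transfected Huh7 cells after 24 h compound exposure at 37 °C in reduced-serum medium with 10% FBS.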
Luc counter: Kinase-Glo luciferase inhibition (counter-screen); Kinase-Glo luciferase, ATP luminescence, 8 min; 200,000 tested, 0.28% active; Potency, µM (highest dose often 38.3 µM), inactives show at the top dose activity change, negative = inhibition, most hits filed as inhibitors; Q27757; also: % is scaled to controls: 0 for no effect and ±100 for the full control effect; nearly all actives have a fitted effect of over 60% in size
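Luminescence was the read-out, taken after 8-minute incubation at ambient temperature. Luciferase turned over luciferin with 10 uM ATP in imidazole pH 7.2 buffer containing KCl, MgCl2, Tween 20 and BSA.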
SMN2 splice enh: enhancers of SMN2 splice variant expression; HEK293 SMN2-luciferase splicing reporter, luminescence, 30-36 h; Potency, µM (top dose mostly 46.1 µM), for the others: top-dose activity change, positive = activation, actives largely listed as activators; 210,000 tested, 2.8% active; AID 1458; also: % of control where 0% means no effect; nearly all actives have a fitted effect of over 55% in size
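qHTS luciferase splicing reporter: luminescence rises when SMN2 exon 7 is included in transfected HEK293 cells. Compound exposure lasted 30-36 h at 37C, with 4.5 mM final sodium butyrate as control, followed by a ONE-Glo read.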
ELG1 genotox: inducers of genotoxicity in HEK293T ELG1-luciferase cells; HEK293T ELG1-luciferase reporter, luminescence, 16 h; Potency, µM (highest dose often 46 µM), inactives show at the highest dose activity change, positive = activation, actives largely listed as activators; 330,000 tested, 1.3% active; AID 504466; also: % of control where 0% means no effect; nearly all actives have a fitted effect of over 60% in size
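Quantitative HTS format in 1536-well plates. HEK293T ELG1-luciferase reporter cells receive test compound and are incubated 16 hr at 37 °C, 5% CO2; ONE-Glo added, 30 min room temperature, then luminescence read.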
Rab9 prom act: activates the Rab9 promoter; Huh7 Rab9 promoter-luciferase reporter, luminescence, 24 h; 320,000 tested, 2.8% active; Potency, µM (titrated, usually from 9.22 µM), without a hit: at the top dose activation, negative = inhibition, usual class: activators; also: % of control where 0% means no effect; nearly all actives have a fitted effect of over 60% in size
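Stable Rab9-luc Huh7, 1500 cells/well, 2 h settle; cmpd in DMSO, 24 h, 37 °C/5% CO2; luciferase reagent 10 min RT; luminescence.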
Starred values were filed as active, the others as inactive; ? = inconclusive; . = not tested or not shown; ! = not confirmed by another sample. Calls follow the shape of the dose curve; as a rule, active = well fitted curve in the direction sought with a large enough effect; inconclusive = small, poorly fitted or top-dose-only effect, or another doubt; inactive = no such curve, though single readings can be large; an effect the other way counts as inactive or inconclusive. Potency is read from the fitted curve at half-maximal effect.

SMILES	FLuc modulator	NPC1 prom act	Luc counter	SMN2 splice enh	ELG1 genotox	Rab9 prom act
CCOc1ccc(OCc2cccc(C(=O)N3CCCCCC3)c2)cc1	0.54µM*	0.32µM*	-2%	1.8µM*	?	0.28µM*
Cc1nn2c(=O)cc(COC(=O)c3cccc(NC(=O)c4ccc(C(C)(C)C)cc4)c3)nc2s1	0.54µM*	.	.	.	.	.
Cc1cc(C(=O)Nc2ccc(N3CCCCC3)cc2)no1	1.3µM*	0.32µM*	.	.	?	0.28µM*
COc1cc(/C=C/c2ccc3c(Br)cc(Br)c(O)c3n2)ccc1O	-4%	-11%	.	.	?	-33%
Cc1ccc(CCNC(=O)c2nn(C)c3c2CS(=O)(=O)c2ccccc2-3)cc1	-7%	3%	.	.	-8%	-5%
CC(C)N(C(=O)COC(=O)c1ccc(Cl)c(S(N)(=O)=O)c1)C(C)C	0%	-4%	-2%	1%	-3%	7%
COc1cccc(-c2nc3ccccc3s2)c1	0.85µM*	13%	-3%	?	2.1µM*	?
CCOC(=O)N1CCN(C(=O)c2noc3c2COc2ccccc2-3)CC1	13µM*	?	.	.	?	?
O=C(c1ccc(Br)cc1)c1cn[nH]c1-c1ccccc1O	-16%	-3%	.	.	0%	9%
C=CCn1c(Oc2ccccc2F)nc2c1c(=O)n(C)c(=O)n2C	1%	14%	.	.	-15%	4%
CC(C)Oc1ccc(C(=O)/C=C2/C(=O)Nc3ccccc32)cc1	5.4µM*	1%	.	.	?	6%
CCOc1ccc(Br)cc1C(=O)N/N=C/c1cccnc1	-6%	2%	.	.	3%	-5%
Cn1c(N/N=C/c2c[nH]c3ccccc23)nc2ccccc21	1.5µM*	?	-7%	-109%	7%	?
O=C(Nc1cccc([N+](=O)[O-])c1)C(=O)N1CCCCC1	?	?	-26%	18µM*	?	1.3µM*
Cc1cc(/C=N/NC(=O)c2ccncc2)c(C)n1-c1cccc(C(F)(F)F)c1	-2%	-2%	.	.	4%	-5%
CSc1ccc(/C=C2\C(=N)N3N=C(CC(=O)N4CCOCC4)SC3=NC2=O)cc1	?	-1%	.	.	5%	0%
COc1ccc(Cl)cc1NC(=O)C(=O)N/N=C/c1cc(C)n(-c2ccc(C)cc2)c1C	3.4µM*	-3%	-4%	9%	1%	-1%
CC(C)(C)OC(=O)N1CCC(C(=O)N[C@H](Cc2ccccc2)C(=O)O)CC1	-1%	-3%	2%	9%	2%	-4%
CCOc1ccc(OCc2ccc(C(=O)OCc3ccccn3)o2)cc1	?	?	-4%	8.9µM*	0%	0.89µM*
O=C(Nc1nc2cc3c(cc2s1)OCCO3)c1ccc([N+](=O)[O-])o1	1.2µM*	0.89µM*	.	.	9.2µM*	1µM*
Cc1nc2c3cc(Cl)ccc3n(CCN3CCOCC3)c2s1	4%	-4%	.	.	-4%	-3%
O=C(Cn1cnc2cc([N+](=O)[O-])ccc2c1=O)NCc1ccc(Cl)cc1	-1%	2%	-2%	-23%	-2%	-8%
Cc1ccc(-c2nc3cc(Cl)ccc3o2)cc1	0.34µM*	17%	-1%	?	?	16%
C/C(=N\Nc1ccc(Cl)cc1)c1ccccn1	11µM*	11%	-2%	14µM*	21µM*	?
COc1ccc(S(=O)(=O)CCC(=O)N(C)c2ccc(OC)cc2OC)cc1	-4%	5%	0%	2%	0%	1%
SMILES	FLuc modulator	NPC1 prom act	Luc counter	SMN2 splice enh	ELG1 genotox	Rab9 prom act
O=[N+]([O-])c1cccc(-c2csc(CS(=O)(=O)Cc3ccco3)n2)c1	1%	-2%	.	.	0%	0%
C=C(C)COc1ccc(-c2nc(N)ncc2Oc2ccccc2OC)c(O)c1	21µM*	2%	-6%	-4%	4%	2%
CCOc1ccc(-c2nnc(SCC(=O)N3CCOCC3)o2)cc1	11µM*	?	-2%	?	?	2.2µM*
Cc1cccc(C(=O)OCC(=O)NC(=O)c2ccccc2)c1O	-2%	7%	.	.	3%	-3%
COc1ccc(-c2nn(-c3ccccc3)cc2/C=C(/C#N)C(N)=O)cc1[N+](=O)[O-]	0%	-4%	1%	9%	5%	1%
O=C(Nc1nnc(Cc2ccccc2)s1)c1ccco1	17µM*	?	15%	?	16µM*	?
NC(=O)C(c1ccccc1)c1ccc(C(=O)c2ccccc2)cc1 (stereo not drawn)	0%	0%	.	.	-6%	-8%
O=C(NCc1ccccc1)c1onc(CS(=O)(=O)c2ccccn2)c1C(=O)NCc1ccccc1	13%	1%	.	.	-1%	0%
CCOC(=O)C1=C(c2ccccc2)NC(=O)NC1c1cc(Cl)c(O)c(OC)c1 (stereo not drawn)	3%	-4%	0%	20%	19%	2%
Cc1cc(OCC(=O)NNC(=O)c2cccc(F)c2)ccc1Cl	-2%	-1%	.	.	1%	1%
NC(=O)C1CCN(c2nc(-c3ccc(F)cc3)cs2)CC1	2%	2.2µM*!	.	.	0%	1.4µM*!
COc1cc(OC)cc(C(=O)NC(=S)Nc2ccc3c4c(cccc24)CC3)c1	1%	-2%	4%	-11%	-2%	-1%
COc1cc2c(cc1NC(=O)COCC(=O)O)oc1ccccc12	17µM*	-5%	.	.	2%	-3%
CC(=O)Oc1ccc(-c2nc3ccccc3c(=O)o2)cc1	9.5µM*	-5%	.	.	-3%	1%
Cn1nnc(NC(=O)c2ccc3ccccc3c2)n1	15µM*	12%	-1%	4%	17%	27%
O=C(N/N=C/C=C\c1cccc([N+](=O)[O-])c1)c1cccnc1	1%	10%	.	.	-17%	0%
COC(=O)c1ccc(NC(=O)Nc2ccc3c(c2)OCO3)cc1	6.7µM*	?	.	.	?	?
N/C(=N\OC(=O)/C=C/c1ccccc1)c1ccccc1	1.5µM*	?	?	.	8.2µM*	?
CCN1C(=C2C(=O)c3ccccc3C2=O)C=Cc2ccccc21	?	10%	0%	-2%	?	9%
O=C(Cc1ccc(F)cc1)Nc1nnc(SCC(=O)N2CCCCC2)s1	0%	-4%	3%	-9%	0%	-8%
C/C(=N\NC(=O)c1ccn[nH]1)c1cn(C)nc1C	12µM*	?	-27%	11µM*	?	?
O=C(NC1CC1)c1sc2cc([N+](=O)[O-])ccc2c1Cl	?	13%	0%	3%	1%	12%
CN1CCN(C2CCN(S(=O)(=O)c3ccc(C(C)(C)C)cc3)CC2)CC1	4%	-3%	.	.	-2%	-2%
Cc1ccccc1C(=O)Nc1sc2c(c1C(=O)NCc1ccco1)CCC(C(C)(C)C)C2 (stereo not drawn)	-3%	.	.	-2%	.	.
